High-throughput results deposited in PubChem by National Center for Advancing Translational Sciences (NCATS).
FEN1 inh – human FEN1 inhibition | P39748 | Recombinant FEN1 flap cleavage, fluorescence, 15 min | Potency, µM (highest dose often 114 µM), without a hit: at the top dose activity change, negative = inhibition, usual class: inhibitors | hit rate 0.35% among 390,000 | AID 588795; also: % is scaled to controls: 0 for no effect and ±100 for the full control effect; nearly all actives have a fitted effect of over 65% in size
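FEN1 at 10 nM, compound pretreatment for 15 min (room temperature), 50 nM final substrate to initiate; endpoint reads at 0 and 15 min; DMSO-only plates used as vehicle background.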
Pol iota inh – DNA polymerase iota (human) inhibition; Pol iota fluorescent replication assay, 10 min; Potency, µM (doses to about 115 µM), inactives show at the top dose activity, negative = inhibition, hits mostly inhibitors; hit rate 1% among 390,000
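Pol iota at 10 nM preincubated 15 min with compounds at room temperature; reaction started with fluorescent substrate, 50 nM final. Fluorescence read kinetically at 0 and 10 min; buffer-only wells as negative control.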
POLB inh – blocks human DNA polymerase beta activity; P06746; Pol beta primer extension/strand displacement, fluorescence kinetic; Potency, µM (top dose mostly 114 µM), without a hit: top-dose activity change, negative = inhibition, actives largely listed as inhibitors; hit rate 1.3% among 340,000; AID 485314; also: % is scaled to controls: 0 for no effect and ±100 for the full control effect
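Enzyme-only controls used 10 nM Pol beta; buffer lacking enzyme served as negative control. Compound preincubated 15 min, then 50 nM substrate added; 0 and 10 min reads at room temperature.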
POLH inh – inhibitors of human DNA polymerase eta; Q9Y253; recombinant Pol eta, fluorescent DNA replication assay; hit rate 1.2% among 390,000; Potency, µM (highest dose often 114 µM), for the others: top-dose activity change, negative = inhibition, usual class: inhibitors; also: % is scaled to controls: 0 for no effect and ±100 for the full control effect
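Pol eta (10 nM) was preincubated with compounds for 15 min at room temperature, after which fluorescent replication substrate (50 nM final) was added to start the reaction. Fluorescence was read kinetically at 0 and 10 min.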
POLK inh – DNA polymerase kappa (human) inhibition | Potency, µM (series often up to 107 µM), for inactives: at the highest dose activity, negative = inhibition, hits mostly inhibitors | Q9UBT6 | purified Pol kappa, fluorescent DNA synthesis assay, 10 min | AID 588579 | hit rate 0.53% among 400,000; also: % is scaled to controls: 0 for no effect and ±100 for the full control effect
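Kinetic fluorescence readout at 0 and 10 min followed reaction start with substrate at 50 nM final. Beforehand, enzyme (10 nM Pol kappa) stood 15 min with compound at room temperature; buffer-only wells were negative controls.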
TDP1 block – blocks human tyrosyl-DNA phosphodiesterase 1; Q9NUW8; recombinant TDP1, AlphaScreen DNA substrate cleavage; Potency, µM (doses to about 130 µM), inactives show top-dose activity change, negative = inhibition, actives largely listed as inhibitors; hit rate 0.28% among 350,000; also: % is scaled to controls: 0 for no effect and ±100 for the full control effect; nearly all actives have a fitted effect of over 40% in size
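Compounds were preincubated with Tdp1 (1 nM final) for 15 min at room temperature before substrate (15 nM final) started a 5 min reaction; beads (10 ug/ml final) were then added for 10 min before AlphaScreen detection.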
Active calls of the source: *; ? = inconclusive; · = not tested or not shown; ! = not active in a repeat; [ ] = remark or other dose. Sampled rows, rich in hits. Any-hit rate of the full collection: about 2.4%. Calls follow the shape of the dose curve; as a rule, active = well fitted curve in the direction sought with a large enough effect; inconclusive = small, poorly fitted or top-dose-only effect, or another doubt; inactive = no such curve, though single readings can be large; an effect the other way counts as inactive or inconclusive. Potency is read from the fitted curve at half-maximal effect.

SMILES	FEN1 inh	Pol iota inh	POLB inh	POLH inh	POLK inh	TDP1 block
Cc1cc(O)c(C(=O)/C=C/c2ccccc2O)c(=O)o1	-6%	16%	-1%	?	5%	·
Nc1cc(C(=O)O)ccc1Sc1ccccc1C(=O)O	-6%	12%	-7%	-19%	-10%	45µM*
C=C1CCC(C)C(C)(CCC2=CCOC2=O)C/C=C\C=C/1C(=O)O (stereo unspecified)	-4%	?	2%	28µM*	?	·
Cc1ccn2c(Nc3ccc4c(c3)OCO4)c(-c3ccco3)nc2c1	?	-6%	-3%	-7%	11%	13%
Nc1ccc2c(O)cc(S(=O)(=O)O)cc2c1	8.9µM*	8.9µM*	·	5.6µM*	14µM*	·
O=C1C[C@@H](c2ccc(O)cc2)Oc2cc(O[C@@H]3O[C@H](CO)[C@@H](O)[C@H](O)[C@H]3O)cc(O)c21	·	·	·	·	-12%[12 µM]	8%
CCOC(=O)c1oc2cc(O)cc(O)c2c(=O)c1OCc1ccccc1	10%	32%	·	-16%	-1%	·
O=c1cc(-c2ccc(O)cc2)oc2cc(O)cc(O)c12	?	?	-12%[57.1 µM]	?	20µM*!	7%
C=CCOc1ccc(/C=C2\SC(=S)N(NS(=O)(=O)c3ccc(C)cc3)C2=O)cc1	-20%	?	?	50µM*	-11%	·
O=C1c2ccccc2C(=O)N1CCCC[C@]12Cc3ccccc3C(O1)c1c(c3ccccc3oc1=O)O2	·	·	-13%[22.9 µM]	·	·	·
C(=C\c1ccnc2ccccc12)/c1ccc(N2CCOCC2)cc1	45µM*	?	·	·	?	·
CC(C)C[C@@H](CC(=O)N[C@@H](CCC(=O)O)CC(=O)O)NC(=O)[C@@H]1CCCC[C@H]1NC(=O)C[C@@H](NC(=O)C[C@H](Cc1ccccc1)NC(=O)[C@@H]1CCCC[C@H]1N)C(C)C	·	·	·	·	·	9%
Cc1nc(N=Nc2ccc(S(=O)(=O)O)cc2S(=O)(=O)O)c(COP(=O)(O)O)c(C=O)c1O	·	2%[58.9 µM]	0%[57.1 µM]	-5%[57.1 µM]	?	20µM*
CC[N+](C)(C)c1ccc(/C=C/c2ccnc3ccccc23)cc1	40µM*	79µM*	·	·	?	·
Cc1ccc(OCC(=O)OCc2cc(=O)n3nc(-c4cccs4)sc3n2)cc1	1%	?	?	-8%	0%	-1%
COc1ccccc1NC(=O)C(OC(=O)CNC(=O)c1ccccc1)c1ccccc1 (stereo unspecified)	·	·	·	·	·	0%
O=S(=O)(c1ccc2ccccc2c1)N1CCN(S(=O)(=O)c2c(F)cccc2F)CC1	4%	26%	·	-14%	1%	0%
O=C1CSC(=S)N1/N=C/c1cc(Br)c(O)c(Br)c1	22µM*	14µM*	20µM*	11µM*	16µM*	-11%
O=C(O)c1ccc2ncsc2c1	-13%	4µM*	8%	-20%	-14%	45µM*
NC(=O)C1CCN(C(=O)C(Cc2ccccc2)NC(=O)c2ccccc2)CC1 (stereo unspecified)	-1%	?	·	4%	-17%	-4%[56.1 µM]
COC(=O)/C=C1\SC(=Nc2ccccc2)NC1=O	14%	12%	21%	-3%	-13%	1%
COc1ccc(N=C2S/C(=C\c3ccco3)C(=O)N2CC(C)C)cc1	-5%	-3%	79µM*	-10%	-2%	4%
C#CCOCCOCCOCCNc1nc(N2CCN(C(=O)CCCCCCCCCCNC(=O)[C@H](CCCCN)n3cc(CCO)nn3)CC2)nc(N2CCN(C(=O)CCCCCCCCCCNC(=O)[C@H](CCCCN)n3cc(CCCC(=O)O)nn3)CC2)n1	-3%	?	·	-21%	12%	3%
O=C(Cn1c(=O)n2nc(-c3cccc(F)c3)nc2c2ccccc21)N1CCN(c2ccccc2F)CC1	-3%	25%	0%	-13%	3%[60.1 µM]	0%
O=C(CSc1nnc2[nH]c(=O)cc(-c3ccccc3)n12)Nc1ccc(F)cc1F	-13%	-10%	33%	-8%	-9%[60.1 µM]	-8%
O=C1c2ccccc2C(=O)c2c1cccc2N1CCCC1	?	?	0%	-20%	-20%	2%
